Data: the supplement of paper PMC6992640
Structures can show the parent of a compound that is named as a salt. ± gives the standard deviation of the averaged measurements.

Tests used:
Assay in all cases: cell viability (% of vehicle); higher = less cytotoxic
Conditions in all cases: 10 µM; 72 h
HCI01 = test system: HCI01 (cells of a triple-negative basal-like breast cancer xenograft)
HCI03 = test system: HCI03 (cells of an ER-positive luminal breast cancer xenograft)
HCI09 = test system: HCI09 (cells of a triple-negative luminal androgen receptor type breast cancer xenograft)
HCI11 = test system: HCI11 (cells of an ER-positive luminal breast cancer xenograft)
HCI13 = test system: HCI13 (cells of an ER-positive luminal breast cancer xenograft)
HCI16 = test system: HCI16 (cells of a triple-negative basal-like breast cancer xenograft)
UCD52 = test system: UCD52 (cells of a triple-negative basal-like breast cancer xenograft)
WHIM2 = test system: WHIM2 (cells of a triple-negative basal-like breast cancer xenograft)
WHIM30 = test system: WHIM30 (cells of a triple-negative basal-like breast cancer xenograft)
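Further: PDX cells carrying CMV promoter-driven luciferase, viability read as total photon flux per second by IVIS imaging following D-luciferin, vehicle control 0.1% DMSO.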

SMILES	cell viability (HCI01)	cell viability (HCI03)	cell viability (HCI09)	cell viability (HCI11)	cell viability (HCI13)	cell viability (HCI16)	cell viability (UCD52)	cell viability (WHIM2)	cell viability (WHIM30)
Cl.O=C1Cc2cc(CCN3CCN(c4nsc5ccccc45)CC3)c(Cl)cc2N1 [Ziprasidone HCl]	45.7 ± 12	78.6	33.8 ± 21	57.8	45.9 ± 5.8	46.5	130 ± 9.5	38.1 ± 5.7	123 ± 11
CCCCNc1cc(C(=O)O)cc(S(N)(=O)=O)c1Oc1ccccc1 [Bumetanide]	109 ± 9.6	95.9	109 ± 8.9	92	89.5 ± 4	108	99 ± 1.3	78.6 ± 14	133 ± 26
CCNC1CC(N)C(OC2OC(CN)=CCC2N)C(O)C1OC1OCC(C)(O)C(NC)C1O.CCNC1CC(N)C(OC2OC(CN)=CCC2N)C(O)C1OC1OCC(C)(O)C(NC)C1O.O=S(=O)(O)O.O=S(=O)(O)O.O=S(=O)(O)O.O=S(=O)(O)O.O=S(=O)(O)O (stereo unspecified) [Netilmicin Sulfate]	99.3 ± 34	125	125 ± 46	111	98.3 ± 2.5	138	120 ± 18	115.7 ± 1.1	138 ± 28
COc1ccc2cc([C@H](C)C(=O)[O-])ccc2c1.[Na+] [Naproxen Sodium]	83.6 ± 6.4	111	85.8 ± 14	106	124 ± 29	100	99.9 ± 3.1	102 ± 12	121 ± 22
CC(C)Cc1ccc(C(C)C(=O)O)cc1 (stereo unspecified) [Ibuprofen]	124 ± 28	115	110 ± 24	104	133 ± 7.1	90.2	88.9 ± 4.3	102 ± 13	104 ± 4.4
CC[C@H](C)[C@@H]1NC(=O)[C@H](Cc2ccc(O)cc2)NC(=O)[C@@H](N)CSSC[C@@H](C(=O)N2CCC[C@H]2C(=O)N[C@@H](CC(C)C)C(=O)NCC(N)=O)NC(=O)[C@H](CC(N)=O)NC(=O)[C@H](CCC(N)=O)NC1=O [Oxytocin]	116 ± 13	110	99.7 ± 2.2	69.2	134 ± 41	128	115 ± 1.7	126 ± 1.9	134 ± 8.1
COC(=O)Nc1nc2ccc(S(=O)c3ccccc3)cc2[nH]1 (stereo unspecified) [Oxfendazole]	102 ± 25	132	113 ± 1.8	93.1	179 ± 34	147	95.3 ± 8	87 ± 7.4	139 ± 8.4
CCc1cc(C(C)=NOCc2ccc(C3CCCCC3)c(C(F)(F)F)c2)ccc1CN1CC(C(=O)O)C1 [BAF312 (Siponimod)]	97.4 ± 10	124	44.2 ± 29	72.2	75.64 ± 0.57	115	93.7 ± 1.5	93.7 ± 17	111 ± 9.5
CN(C)CCc1c[nH]c2ccc(CC3COC(=O)N3)cc12 (stereo unspecified) [Zolmitriptan]	86.8 ± 19	134	107 ± 11	96	119 ± 21	107	94.8 ± 8.3	86.6 ± 2.1	131 ± 11
CC(C)OC(=O)C(C)(C)Oc1ccc(C(=O)c2ccc(Cl)cc2)cc1 [Fenofibrate]	108 ± 18	106	93.6 ± 4.2	92.1	87.5 ± 35	135	89.1 ± 14	109 ± 1.6	137 ± 9.3
OCC1OC(c2ccc(Cl)c(Cc3ccc(OC4CCOC4)cc3)c2)C(O)C(O)C1O (stereo unspecified)	94.9 ± 15	132	90.7 ± 14	84.1	87.5 ± 14	113	94 ± 1.7	112 ± 7	114 ± 9.9
CN(Cc1cc(Br)cc(Br)c1N)C1CCCCC1.Cl [Bromhexine HCl]	95.8 ± 14	86.3	93 ± 6	96.3	64.9 ± 2.5	106	73.8 ± 6.8	44.5 ± 15	108 ± 3.3
CC(=O)OC1(C(C)=O)CCC2C3CC(C)C4=CC(=O)CCC4(C)C3CCC21C (stereo unspecified) [Medroxyprogesterone acetate]	122 ± 12	114	98.5 ± 53	78.4	152 ± 16	177	95 ± 3.6	87.8 ± 5.8	184 ± 9.5
CN1C2CCC1CC(OC(c1ccccc1)c1ccccc1)C2.CS(=O)(=O)O (stereo unspecified) [Benztropine mesylate]	189 ± 60	108	110 ± 13	94	120 ± 14	125	80.4 ± 7.7	83.4 ± 12	141 ± 1.6
CN1CCN(C2=Nc3ccccc3Oc3ccc(Cl)cc32)CC1.O=C(O)CCC(=O)O [Loxapine Succinate]	117 ± 40	88.4	84.5 ± 17	84.4	64.9 ± 5.7	138	108 ± 6.8	104 ± 24	103 ± 6
COc1ccc(CNc2nc(N3CCCC3CO)ncc2C(=O)NCc2ncccn2)cc1Cl (stereo unspecified) [Avanafil]	155 ± 7.5	117	102 ± 23	143	123 ± 11	121	104 ± 15	130 ± 2.6	135 ± 7.5
CC1C=CC=CC=CC=CC=CC=CC=CC(OC2OC(C)C(O)C(N)C2O)CC2OC(O)(CC(O)CC(O)C(O)CCC(O)CC(O)CC(=O)OC(C)C(C)C1O)CC(O)C2C(=O)O (stereo unspecified) [Amphotericin B]	108 ± 19	116	105 ± 2.6	109	107 ± 18	107	82.2 ± 5.4	95.2 ± 23	127 ± 1.4

SMILES	cell viability (HCI01)	cell viability (HCI03)	cell viability (HCI09)	cell viability (HCI11)	cell viability (HCI13)	cell viability (HCI16)	cell viability (UCD52)	cell viability (WHIM2)	cell viability (WHIM30)
CC(C(=O)O)c1ccc2c(c1)CC(=O)c1ccccc1S2 (stereo unspecified) [Zaltoprofen]	124 ± 32	120	95.5 ± 26	103	134 ± 6.7	112	77.9 ± 11	98 ± 13	82.8 ± 5.6
C=CC(=O)Nc1cccc(Nc2nc(Nc3ccc(N4CCN(C(C)=O)CC4)cc3OC)ncc2C(F)(F)F)c1	103 ± 4.6	99.9	63.8 ± 0.93	94	88.2 ± 3.4	73.3	64.7 ± 17	66.7 ± 2.6	99.6 ± 16
N=C(NCCCCCCNC(=N)NC(=N)Nc1ccc(Cl)cc1)NC(=N)Nc1ccc(Cl)cc1 [Chlorhexidine digluconate]	77.9 ± 12	118	60.1 ± 19	76	68.6 ± 2	112	98.5 ± 24	48.8 ± 1.5	103 ± 6
CN[C@H](CC(C)C)C(=O)N[C@H]1C(=O)N[C@@H](CC(N)=O)C(=O)N[C@H]2C(=O)N[C@H]3C(=O)N[C@H](C(=O)N[C@H](C(=O)O)c4cc(O)cc(O)c4-c4cc3ccc4O)[C@H](O)c3ccc(c(Cl)c3)Oc3cc2cc(c3O[C@@H]2O[C@H](CO)[C@@H](O)[C@H](O)[C@H]2O[C@H]2C[C@](C)(N)[C@H](O)[C@H](C)O2)Oc2ccc(cc2Cl)[C@H]1O [Vancomycin hydrochloride]	125 ± 1.7	110	146 ± 38	92.4	195 ± 13	167	122 ± 7.7	107 ± 4.2	148 ± 22
COc1ccccc1Oc1c(NS(=O)(=O)c2ccc(C(C)(C)C)cc2)nc(-c2ncccn2)nc1OCCO [Bosentan]	110 ± 16	95.1	71.1 ± 21	86.4	83.7 ± 5.7	104	111 ± 2.8	114 ± 36	114 ± 3.2
CC(=O)OCC(CCn1cnc2cnc(N)nc21)COC(C)=O [Famciclovir]	112 ± 17	114	93.4 ± 4.1	96.3	123 ± 7.6	136	85.3 ± 8.4	106 ± 7.2	114 ± 2.1
NS(=O)(=O)NCC/N=C1\NON\C1=C(\N=O)Nc1ccc(F)c(Br)c1	105 ± 6.8	99	35 ± 8.5	96.4	66.5 ± 1.4	112	57.5 ± 3.6	88.9 ± 9.7	96.2 ± 6
Clc1ccc(COC(Cn2ccnc2)c2ccc(Cl)cc2Cl)c(Cl)c1 (stereo unspecified) [Miconazole]	109 ± 41	87.6	62.3 ± 36	82	47.3 ± 10	120	74.4 ± 3	99.6 ± 24	128 ± 3.7
Cc1ccnc(NS(=O)(=O)c2ccc(N)cc2)n1 [Sulfamerazine]	100 ± 36	131	88.41 ± 0.75	84.2	103 ± 8.7	111	86.8 ± 8.5	75.2 ± 10	99.5 ± 6
COc1cc2nc(N(C)CCCNC(=O)C3CCCO3)nc(N)c2cc1OC.Cl (stereo unspecified) [Alfuzosin HCl]	103 ± 3	97.4	105 ± 8.8	113	101 ± 24	113	91.6 ± 8.4	85.5 ± 3	133 ± 8.8
C[C@H]1COc2c(N3CCN(C)CC3)c(F)cc3c(=O)c(C(=O)O)cn1c23 [Levofloxacin]	102 ± 26	109	88 ± 17	89.6	124 ± 50	123	88.7 ± 1.4	104 ± 12	132 ± 2.4
C[N+]1(C)[C@@H]2C[C@@H](OC(=O)C(O)(c3cccs3)c3cccs3)C[C@H]1[C@@H]1O[C@@H]12.[Br-] [Tiotropium Bromide]	124 ± 17	116	106 ± 18	102	116 ± 12	103	88.9 ± 4.2	94.7 ± 18	125 ± 12
CCCCN1CCCCC1C(=O)Nc1c(C)cccc1C.Cl (stereo unspecified) [Bupivacaine HCl]	145 ± 30	128	104 ± 14	120	106 ± 2.1	169	89 ± 16	111 ± 7.6	117 ± 12
CCN1CCN(c2cc3c(cc2F)c(=O)c(C(=O)O)cn3C2CC2)CC1 [Enrofloxacin]	105 ± 14	106	99.9 ± 18	91.8	121 ± 8.5	111	124 ± 5.2	130 ± 18	80.5 ± 6.2
C[N+](C)(C)CCO.[Cl-] [Choline Chloride]	135 ± 42	120	89.2 ± 11	78.8	73.78 ± 0.7	116	85.6 ± 10	105 ± 17	101 ± 3.5
CCCCCCCCCC(=O)NC(Cc1c[nH]c2ccccc12)C(=O)NC(CC(N)=O)C(=O)NC(CC(=O)O)C(=O)NC1C(=O)NCC(=O)NC(CCCN)C(=O)NC(CC(=O)O)C(=O)NC(C)C(=O)NC(CC(=O)O)C(=O)NCC(=O)NC(CO)C(=O)NC(C(C)CC(=O)O)C(=O)NC(CC(=O)c2ccccc2N)C(=O)OC1C (stereo unspecified) [Daptomycin]	142 ± 4.9	141	128 ± 9.9	113	163 ± 89	111	118 ± 18	103 ± 28	162 ± 40
CCCc1nn(C)c2c(=O)nc(-c3cc(S(=O)(=O)N4CCN(C)CC4)ccc3OCC)[nH]c12 [Sildenafil]	83.6 ± 6.4	101	82.8 ± 18	73.3	73.7 ± 3.3	103	82.8 ± 2.1	92.4 ± 1	105.82 ± 0.018
